# According to PubChem BioAssay (NCI):
# “And” between values parts separate entries of the source, which are not always exact repeats. Equal entries are not always repeated. The panel holds about 83,000 compounds, 20% with a hit somewhere; the sample as a whole holds those more often.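 The test compound was applied at a single concentration to cells in 96-well plates for 48 hours, and percent growth was recorded.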 Unmarked numbers belong to inactive results. The source made the active and inactive calls. How the source made its calls: active means growth percent below 10; inactive means the rest.
# System: MDA-MB-468 breast
# Experiment: NCI-60 one-dose screen, 48 h (100 = growth as untreated, 0 = no growth, -100 = all killed)
# Conditions: 10 µM unless noted
row,Structure (SMILES),growth
1,O=C(O)CC1Sc2ccccc2NC1=O (stereo not given),163%
2,CC(C)(C)CC(C)(C)c1ccc(OCCSC(=N)N)cc1,-23.9% (active)
3,O=C1/C=C/[C@@H](O)[C@@H]2C[C@@H](O)C[C@H]2/C=C/CCC[C@H](CCc2cccc3ccccc23)O1,-32.4% (active)
4,N#Cc1c(Nc2ccccc2)nn2cc(-c3nc4ccccc4s3)c(N)nc12,73.8%
5,CC[C@]12C=CCN3CC[C@@]4(c5ccc(OC)cc5N(C)[C@H]4[C@@](O)(C(=O)OC)[C@@H]1OC(=O)CCC(=O)O[C@H]1CC[C@H]4[C@@H]5CCC6=CC(=O)CC[C@@H]6[C@H]5CC[C@]14C)[C@@H]32,-30.2% [100 µM] (active)
6,CN1CCN(Cc2ccc(NC(=O)c3cncc(C#Cc4cnc5ccc(NC6CCOCC6)nn45)c3)cc2C(F)(F)F)CC1,-88.5% (active)
7,COC(=O)/C=C1/SC(=Nc2cccc(Cl)c2)N(CCc2c[nH]c3ccc(O)cc23)C1=O,24.7%
8,COc1cccc(C2C3=C(COC3=O)N(CCO)c3cc4c(cc32)CCC4)c1 (stereo not given),-51.6% (active)
9,COc1ccc(-n2ncc3c2ccc2cc(S(=O)(=O)c4ccccc4)c(=O)n(C)c23)cc1,94.5%
10,C=CCOc1ccc(Cl)cc1Cl,111%
11,C#Cc1nc(C2=C(C)C(O)/C(=N/O)C2)cs1 (stereo not given),74.5%
12,NNC(=O)c1nc2ccccc2[nH]1,126%
13,CC1(C)CC[C@]2(c3nnc(-c4ccncc4)o3)CC[C@H]3C(=CC[C@H]4[C@@]3(C)CC[C@H]3C(C)(C)C(=O)CC[C@]43C)[C@@H]2C1,62.2%
14,CN(C)CCCC1(c2ccc(F)cc2)OCc2cc(-c3ccc(C(F)(F)F)nc3)ccc21 (stereo not given),73.3%
15,CCOC(=O)c1cc(C(=O)c2ccc(OC)c(OC)c2)n2ccc(/C=C/c3cc[n+](CC(=O)c4ccc(OC)c(OC)c4)cc3)cc12,71.9%
16,N#C/C(=C\c1c(-c2ccccc2)[nH]c2ccccc12)C(=O)c1ccccc1,86.9%
17,Cn1cc(-c2nnc(-c3cn(C)c4ncc(Br)cc34)s2)c2cc(Br)ccc21,101%
18,COc1cc(/C=C(\C#N)C(=O)c2ccccc2)ccc1OCc1ccccc1,96.4%
19,Clc1ccc(Nc2ncc(Cc3cccc(Cl)c3Cl)s2)cc1,99.4%
20,CC(=O)CC1CCCC1c1ccc2ccccc2c1 (stereo not given),101%

row,Structure (SMILES),growth
1,CCc1cc(O)ccc1Nc1cc(-c2ccc(-n3cccn3)cc2)[nH]n1,58.8%
2,Cc1ccccc1N1C(c2ccccc2)=NNC12C=CC(=O)c1c(O)cccc12 (stereo not given),88%
3,O=C(O)CSCc1nc2ccccc2[nH]1,118%
4,CCN(CC)CCCC(C)NCc1ccccc1 (stereo not given),112%
5,Cc1cc2c(C#N)n3c(c2cc1C)C(=O)C(c1ccccc1)Oc1ccccc1-3 (stereo not given),50%
6,CC1CC(O)CC(C)(C)C1 (stereo not given),108%
7,Nc1cc(Br)cc2c1[nH]c(=O)c1ccccc12,-8.15% (active)
8,Cc1ccc(CN2CCC(C(=O)Nc3ccc(-c4cc5ccccc5[nH]4)cc3)CC2)o1,5.26% (active)
9,O=C1/C(=C/c2ccc(O)cc2)COc2ccc(-c3ccccc3)cc21,65%
10,O=S(=O)(NCCNc1nccc(-c2c(-c3ccc(F)cc3)nc3sccn23)n1)c1ccc2ccccc2c1,76.4%
11,Cc1cc(NS(=O)(=O)c2ccccc2)c(OS(=O)(=O)c2ccccc2)cc1C,102%
12,CCOC(=O)N1C2CCC(C2)N1C(=O)OCC,105%
13,COc1cc(-c2ccc3ncnc(NC(C)c4ccccc4)c3c2)cnc1OC (stereo not given),-3.02% (active)
14,O=[N+]([O-])c1ccc(Oc2ccccc2)cc1,103% and 113%
15,N#CSc1c[nH]c2cccc(/C=C/C(=O)/C=C(O)/C=C/c3cccc4[nH]cc(SC#N)c34)c12,-55.8% (active)
16,COc1ccc(/C=c2\c(=O)n(-c3ccccc3)c3nn4c(=O)c(=O)[nH]nc4n23)cc1,112%
17,COc1ccc(C(=O)/C=C/c2c(Cl)nc3c(c(C)nn3-c3ccccc3)c2-c2ccc(Br)cc2)cc1,103%
18,CCOc1cccc(/C=N\Nc2nc(=O)cc(C(=O)OC)s2)c1O,49.9%
19,Cc1ccc(/C=C(\C#N)n2nnc3cc(F)c(F)cc32)cc1,17.3%
20,N#Cc1nc(-c2ccccc2)oc1N1CCC(C2(C(F)(F)F)N=N2)CC1,112%
